Results taken from PubChem BioAssay (Tox21).
Values without a mark were called inactive. Calls of active or inactive are those of the source. Calls come from the whole dose curve; as a rule, active = well fitted curve in the direction sought with a large enough effect in the repeat runs; inconclusive = weak or mixed curves; inactive = flat fitted curve, though single readings scatter.

Experiment: qHTS assay to test for compound auto fluorescence at 590 nm (red) in HEK293 cell free culture (AID 720683)
Details: cell-free medium autofluorescence, Ex540/Em590 red; series mostly up to 91.3 µM; fluorescence, % of fluorescent control: at the top concentration
Description: U.S. Tox21 Program National Center for Advancing Translational Sciences [NCATS] NIH Chemical Genomics Center [NCGC] U.S. Environmental Protection Agency [EPA] National Institutes of Environmental Health Sciences [NIEHS] National Toxicology Program [NTP] U.S. Food and Drug Administration [FDA] Tox21 Assay Overview: Compound auto fluorescence often interferes with screening of the compound library against various biological targets and signaling pathways. Some of these compounds may have fluorophoric properties. Such properties may interfere with the assay outputs resulting in false positives and/or negatives. To decrease such complications and ensure the compound activities are relevant in terms of biological response, the Tox21 10K compound library was screened for auto fluorescence. From the fluorophores used as reporter signals in our screening assays, the auto fluorescence equivalencies of compounds against three fluorophores have been evaluated: Triamterene, Fluorescein and Rose Bengal sodium for blue, green and red fluorescence, respectively. The fluorescence intensities were measured using Excitation/Emission wavelengths at 405/460nm, 485/535nm and 540/590nm for blue, green and red labels, respectively. This assay includes the red fluorescence data.
Tox21 Assay Protocol Summary: 5 uL of culture medium (DMEM containing 10% FBS) per well was dispensed into black wall/clear bottom 1536-well plates using a Multidrop Combi Dispenser (ThermoFisher Scientific, Waltham, MA). After 23 nL compound or DMSO vehicle was transferred into assay plate by a pintool work station (Kalypsys, San Diego, CA), fluorescence intensities in the assay plates were measured by an Envision (PerkinElmer, Shelton, CT) plate reader using three labels for measuring blue, green and red fluorescence at […] 460, 535 and 590nm respectively.
% is set by controls: 0 for no effect and ±100 for the full control effect.

| SMILES | fluorescence, % of fluorescent control | Potency |
| --- | --- | --- |
| C=CC(C)(CCC=C(C)C)OC=O (stereo not given) | 0.0865% | – |
| CCc1ccc(Br)cc1 | 0.0706% [at 95.7 µM] | – |
| O=C(O)c1cc(=O)c2ccccc2o1 | 0.0964% [at 46 µM] | – |
| CC[N+](CC)(CC)CCOC(=O)C(C1CCCC1)C1CCCC1 | -0.686% [at 46 µM] | – |
| CC(C)(C)C1CCC(=O)CC1 | -0.0766% | – |
| CN(C)c1ccc(C(=C2C=CC(=[N+](C)C)C=C2)c2ccc(N(C)C)cc2)cc1 | – | inactive |
| CCO[C@@H]1O[C@H](C(COCc2ccccc2)OCc2ccccc2)[C@H](OCc2ccccc2)[C@H]1O (stereo not given in full) | -0.0196% [at 18.6 µM] | – |
| CCCCCCCCCCCCOC(=O)c1ccc(O)cc1 | 0.0247% | – |
| CNC(=O)c1ccccc1Sc1ccc2c(/C=C/c3ccccn3)n[nH]c2c1 | 0.0165% [at 46 µM] | – |
| CCOc1ccc2ccccc2c1C(=O)N[C@@H]1C(=O)N2[C@@H]1SC(C)(C)[C@@H]2C(=O)O | 0.0898% [at 18.6 µM] | – |
| O=C1c2ccccc2C(=O)N1SC1CCCCC1 | – | inactive |
| O=S(=O)(O)c1ccccc1/C=C/c1ccc(-c2ccc(/C=C/c3ccccc3S(=O)(=O)O)cc2)cc1 | 0.0866% | – |
| Cc1cc(C(C)(C)C)cc(C)c1CC1=NCCN1 | 0.0411% [at 18.6 µM] | – |
| ClCCl | -0.0102% | – |
| CC[C@H](C)COC(=O)/C=C/c1ccc(N=Cc2ccc(OC)cc2)cc1 | -0.583% | – |
| Nc1ccc(C(=O)O)c(O)c1 | -0.0785% [at 46 µM] | – |
| CCCCCCCCCCCCCCCC[N+](C)(C)CC | – | inactive |
| O=c1c(O)c(-c2ccc(O)cc2O)oc2cc(O)cc(O)c12 | 0.0031% | – |
| Nc1ccc(NCCO)c([N+](=O)[O-])c1 | -0.313% | – |
| CC[N+](CC)(CC)CCOc1ccc(/C=C/c2ccccc2)cc1 | – | inactive |

| SMILES | fluorescence, % of fluorescent control | Potency |
| --- | --- | --- |
| O=C1CCc2cc(OCCCCc3nnnn3C3CCCCC3)ccc2N1 | -0.0955% [at 46 µM] | – |
| c1ccc(SSc2ccccc2)cc1 | -0.595% | – |
| Nc1ccc(Oc2ccc(Cl)cc2)cc1 | -0.15% | – |
| COCCOc1cc2cc(C(=O)NC3CCN(C(C)C)CC3)n(CC(=O)Nc3ccc(Cl)cn3)c2cn1 | 0.16% | – |
| CN1CCC[C@@H]1CCO[C@](C)(c1ccccc1)c1ccc(Cl)cc1 | -0.9% [at 46 µM] | – |
| Cc1cccc2cccnc12 | -0.0496% | – |
| CC(C)(C)NSc1nc2ccccc2s1 | -0.0746% [at 95.7 µM] | – |
| C=Cc1cccc(C)c1 | 0.0786% | – |
| S=c1nccc[nH]1 | -0.0993% | – |
| OC/C=C/CO | 0.0237% | – |
| Nc1cc(Cl)c(O)c(Cl)c1 | -0.245% | – |
| CCCCCCCCCCCCOCCOCCOCCOCCOCCOCCOCCOCCOCCO | 0.346% [at 46 µM] | – |
| Clc1ccnc(Cl)n1 | -0.216% [at 95.7 µM] | – |
| CCC(C)[O-].CCC(C)[O-].CCOC(=O)/C=C(/C)[O-].[Al+3] | 0.0941% | – |
| CCCCOC(=O)CO | -0.138% | – |
| CCC(C)(CCC(C)C)C(=O)[O][Sn]([CH3])([CH3])[O]C(=O)C(C)(CC)CCC(C)C (stereo not given) | -0.0471% | – |
| Cc1c(F)c(N2CCNC(C)C2)cc2c1c(=O)c(C(=O)O)cn2C1CC1 (stereo not given) | -0.542% [at 46 µM] | – |
| C#C[C@]1(OC(C)=O)CC[C@H]2[C@@H]3CCC4=C/C(=N/O)CC[C@@H]4[C@H]3CC[C@@]21CC | -0.58% [at 46 µM] | – |
| C#C[C@]1(OC(C)=O)CC[C@H]2[C@@H]3CCC4=C[C@@H](OC(C)=O)CC[C@@H]4[C@H]3CC[C@@]21C | – | inactive |
| CC1(C)[C@@H](O)CC[C@]2(C)[C@H]3C(=O)C=C4[C@@H]5C[C@@](C)(C(=O)O)CC[C@]5(C)CC[C@@]4(C)[C@]3(C)CC[C@@H]12 | – | inactive |
